From PubChem
Most compounds without a hit are left out; they make up all but 7.6% or so of the library.
VP16 counter: Gal4-VP16 reporter inhibition counter-screen; actives 3.5% (n = 310,000); AID 2546; Drosophila S2 Gal4-VP16 UAS-luciferase, luminescence, 20 h; Potency, µM (top dose mostly 53.6 µM), most hits filed as inhibitors;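 further: Gal4-VP16 expression switched on by copper sulfate through the metallothionein promoter; nearly all actives have a fitted effect of over 50% in size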
Giardia killer: kills Giardia lamblia; Giardia lamblia trophozoite viability; activity change, % at 7.66 µM, hits read low; actives 0.15% (n = 340,000); in the data active means activity change below about -80%; inconclusive means between about -30% and that limit;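 further: parasites exposed to compound for two days anaerobically before the ATP read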
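Giardia trophozoites, 100 cells per well, were exposed to compounds for 48 hrs at 37 deg C under anaerobic conditions; viability was then read as ATP content by bioluminescence after 15-30 min at room temperature.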
RORg inh: blocks mouse ROR gamma transcriptional activity; P51450; Drosophila S2 Gal4-RORgamma UAS-luciferase reporter, 20 h; Potency, µM (doses to about 53.6 µM), usual class: inhibitors; actives 5.4% (n = 310,000); AID 2551; further: nearly all actives have a fitted effect of over 60% in size
Target sequence (P51450 whole entry, looked up, the tested form may be a part): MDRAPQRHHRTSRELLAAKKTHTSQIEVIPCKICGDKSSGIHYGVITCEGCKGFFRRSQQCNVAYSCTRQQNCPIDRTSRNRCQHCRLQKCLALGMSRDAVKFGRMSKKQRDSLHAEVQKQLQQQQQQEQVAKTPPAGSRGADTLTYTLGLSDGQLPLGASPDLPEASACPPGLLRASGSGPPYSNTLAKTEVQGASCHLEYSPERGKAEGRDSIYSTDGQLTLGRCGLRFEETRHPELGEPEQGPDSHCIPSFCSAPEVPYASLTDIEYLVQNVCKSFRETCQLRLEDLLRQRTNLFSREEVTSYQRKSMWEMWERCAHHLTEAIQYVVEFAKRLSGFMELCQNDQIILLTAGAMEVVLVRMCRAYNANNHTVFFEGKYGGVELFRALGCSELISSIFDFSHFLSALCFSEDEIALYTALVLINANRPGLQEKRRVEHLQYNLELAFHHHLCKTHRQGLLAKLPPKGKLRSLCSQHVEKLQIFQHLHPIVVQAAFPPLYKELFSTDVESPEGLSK
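Schneider cells (Drosophila), stable Gal4 DBD–ROR gamma + UAS-luc; 1 hr cmpd preincubation; Cu2+ induction 700 uM final; 20 hr ambient; luminescence.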
ELG1 DNA repair: blocks ELG1-dependent DNA repair in HEK293T cells; HEK293T ELG1-luciferase reporter, luminescence, 16 h; DNA damage induced by 5-fluorouridine; actives 2.3% (n = 330,000); AID 504467; Potency, µM (series often up to 46.1 µM), most hits filed as inhibitors; further: nearly all actives have a fitted effect of over 55% in size
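Reporter activity after DNA damage by 5-fluorouridine is monitored. Compound-treated cells incubate 16 hr at 37 °C, then ONE-Glo is added for 30 min before luminescence reading.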
p53 reactivator: mutant p53 re-activation in reporter cells | H1299 p53-A138V BP100-luciferase reporter, luminescence, 24 h | Potency, µM (series often up to 92.2 µM), most hits filed as activators | actives 0.063% (n = 320,000); further: nearly all actives have a fitted effect of over 45% in size
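p53-null H1299 cells stably carrying temperature-sensitive p53-A138V and a BP100-luciferase reporter were pinned with compounds (4-point, 1:5 series) and held 24 hrs at 37 deg C. Luminescence was read 10 min after detection reagent.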
BRCA1 expr up: activators of BRCA1 expression; Potency, µM (doses to about 46.1 µM), most hits filed as activators; actives 1.1% (n = 380,000); MCF7-BRCA1-FFLuc reporter, luminescence, 48 h; response scale: scaled: vehicle 0%, 10 µM genistein 100%; AID 624202; further: nearly all actives have a fitted effect of over 80% in size
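Reporter cells (MCF7, BRCA1 promoter-firefly luciferase) received library compounds across a concentration series for 48 h. End-point luminescence was measured and concentration-effect curves derived after normalization.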
Each line names hits and unclear results; the compound was inactive in the other large screens; ! = a repeat was not active. Unless noted, the call rests on the fitted dose curve; in most records, active means well fitted curve in the direction sought with a large enough effect; inconclusive means small, poorly fitted or top-dose-only effect, or another doubt; inactive means no such curve, though single readings can be large; an effect the other way counts as inactive or inconclusive.

CC(C)c1cccc(O)c(=O)c1	VP16 counter 2.82µM!, RORg inh 2µM, ELG1 DNA repair inconclusive
NC(Cc1nc2ccccc2[nH]1)c1ccc(Cl)cc1 (stereo unspecified)	ELG1 DNA repair inconclusive, p53 reactivator inconclusive, BRCA1 expr up 11µM
O=c1c([N+](=O)[O-])cn(O)cc1[N+](=O)[O-]	none (no result: VP16 counter, RORg inh, ELG1 DNA repair, p53 reactivator)
Cc1onc(-c2ccccc2)c1C(=O)Nc1ccc(S(=O)(=O)N2CCCC2)cc1	RORg inh 8.91µM
C=C1C(C)C2C(Cc3ccccc3)NC(=O)C23OC(=O)/C=C/C(O)CCCC(C)C/C=C/C3C1O (stereo unspecified)	none (no result: VP16 counter, RORg inh, ELG1 DNA repair, p53 reactivator)
COC(=O)C1=C(c2cccc(C#N)c2)C[C@@H]2CC[C@H]1N2C(=O)N1CCOCC1	ELG1 DNA repair inconclusive, p53 reactivator inconclusive (no result: VP16 counter, RORg inh)
O=c1c2ccccc2nc(/C=C/c2ccc(O)cc2)n1-c1ccc(O)cc1	none
c1ccc(CCNCc2ccccc2)cc1	ELG1 DNA repair inconclusive
Cc1ccccc1Cn1cnc2c(oc3ccccc32)c1=O	RORg inh 4µM, ELG1 DNA repair inconclusive
COc1cccc(C(=O)C2CCCN(Cc3ccon3)C2)c1 (stereo unspecified)	none
CC(C)(C)c1ccc(-c2n[nH]c(=S)n2CCCN2CCOCC2)cc1	RORg inh 7.9µM
CC(=O)N1CC2CC(C1)c1cccc(=O)n1C2 (stereo unspecified)	none (no result: Giardia killer, ELG1 DNA repair, p53 reactivator, BRCA1 expr up)
COc1ccc(-n2c(/C=C/c3ccc(O)c(OC)c3)nc3ccccc3c2=O)cc1	ELG1 DNA repair inconclusive
CC(C)=CCCC1(C)C=Cc2c(O)c3c(c(CC=C(C)C)c2O1)OC12C(=CC4CC1C(C)(C)OC2(C/C=C(/C)C(=O)O)C4O)C3=O (stereo unspecified)	VP16 counter 2.2µM, RORg inh 2.8µM (no result: Giardia killer, ELG1 DNA repair, p53 reactivator, BRCA1 expr up)
COc1cc2c(cc1OC)-c1c3c(cc4c1[C@@H](C2)N(C)CC4)OCO3	VP16 counter 12.6µM, RORg inh inconclusive
COC(=O)C1=C(c2ccccc2OCc2ccccc2)C[C@@H]2CC[C@H]1N2C(=O)NCc1ccc(N(C)C)cc1	ELG1 DNA repair 16µM (no result: VP16 counter, RORg inh)
S=C=NCc1ccccc1	VP16 counter inconclusive, RORg inh 5.62µM (no result: Giardia killer, ELG1 DNA repair, p53 reactivator, BRCA1 expr up)
C=Cn1ccnc1P(O)(=S)c1nc(C)c(CCOC(C)=O)s1 (stereo unspecified)	VP16 counter inconclusive, RORg inh 11µM, ELG1 DNA repair inconclusive
O=c1ccc2cc(OC3OC(CO)C(O)C(O)C3O)c(O)cc2o1 (stereo unspecified)	RORg inh inconclusive (no result: Giardia killer, ELG1 DNA repair, p53 reactivator, BRCA1 expr up)
CCOC(=O)/C(C#N)=C1/SC(C)C(=O)N1c1ccc(Br)cc1 (stereo unspecified)	RORg inh 11µM
CC(=O)OC(CC(=O)O)C[N+](C)(C)C (stereo unspecified)	ELG1 DNA repair 18µM
N#CC(C#N)=NNc1ccc(-n2ccc(C(F)(F)F)n2)cc1	VP16 counter 3.5µM, RORg inh 5µM, ELG1 DNA repair inconclusive
CNc1ccccc1C(=O)O	none (no result: Giardia killer, ELG1 DNA repair, p53 reactivator, BRCA1 expr up)
COc1ccc(C(=O)C2CCCN(Cc3ccccn3)C2)c(OC)c1 (stereo unspecified)	RORg inh 10µM
COc1cc2c(cc1O)C[C@H]1NCCc3cc4c(c-2c31)OCO4	VP16 counter inconclusive, RORg inh 10µM, ELG1 DNA repair inconclusive
C#CC[N+]1(C)C2CCC1CC(O)C2 (stereo unspecified)	none
COC(=O)Nc1ccc(N=C(N)N[N+](=O)[O-])cc1	none
Cc1c(OCC(F)(F)F)ccnc1CS(=O)c1nc2ccccc2[nH]1 (stereo unspecified)	VP16 counter inconclusive, RORg inh 11.2µM!, ELG1 DNA repair inconclusive
Nc1ccc2c(c1)Cc1cc([N+](=O)[O-])ccc1-2	ELG1 DNA repair inconclusive, p53 reactivator inconclusive, BRCA1 expr up 10µM
O=C(c1ccc2c(=O)n(Cc3ccc4c(c3)OCO4)c(=S)[nH]c2c1)N1CCC2(CC1)OCCO2	VP16 counter inconclusive, RORg inh 13µM, ELG1 DNA repair inconclusive
COCCCNC(=S)NCCCNc1nc2cc(C)cc(C)c2cc1C#N	VP16 counter inconclusive, RORg inh 6.31µM, ELG1 DNA repair inconclusive
COc1c(C)cc(C(=O)C2CCCN(Cc3cccc(O)c3)C2)cc1C (stereo unspecified)	ELG1 DNA repair inconclusive
COc1cc2c(cc1OC)C(C(=O)N1CCC3(CC1)OCCO3)C(c1ccccc1F)N(C)C2=O (stereo unspecified)	RORg inh inconclusive, ELG1 DNA repair 18µM
CC(C)CCCC1(C)C=Cc2c(O)c3c(c(CCC(C)C)c2O1)OC12C(CC4CC1C(C)(C)OC2(CCC(C)C(=O)O)C4O)C3=O (stereo unspecified)	none (no result: Giardia killer, ELG1 DNA repair, p53 reactivator, BRCA1 expr up)
NS(=O)(=O)c1nc[nH]c1[N+](=O)[O-]	none (no result: VP16 counter, RORg inh, ELG1 DNA repair, p53 reactivator)
O=c1[nH]c(=O)n(-c2cccc(Cl)c2)c(O)c1C=NCCCN1CCOCC1	ELG1 DNA repair inconclusive
COC(C(=O)C(O)C(C)O)C1Cc2cc3cc(OC4CC(OC5CC(O)C(OC)C(C)O5)C(OC(C)=O)C(C)O4)c(C)c(O)c3c(O)c2C(=O)C1OC1CC(OC2CC(OC3CC(C)(O)C(OC(C)=O)C(C)O3)C(O)C(C)O2)C(O)C(C)O1 (stereo unspecified)	VP16 counter 1µM, RORg inh 1.26µM (no result: Giardia killer, ELG1 DNA repair, p53 reactivator, BRCA1 expr up)
c1ccc(NNc2ccccc2)cc1	none (no result: Giardia killer, ELG1 DNA repair, p53 reactivator, BRCA1 expr up)
C[CH2][Hg][S]c1ccccc1C(=O)O	VP16 counter 0.631µM, Giardia killer inconclusive, RORg inh 1.12µM (no result: ELG1 DNA repair, p53 reactivator)
Cc1ccc2[nH]c3c(c2c1)CN(C(=O)CN1C[C@H]2C[C@@H](C1)c1cccc(=O)n1C2)CC3	none (no result: p53 reactivator)
CC(=O)c1cn(Cc2ccccc2C#N)c2ccccc12	VP16 counter 3.2µM, RORg inh inconclusive
CCCC[C@H]1C(=O)O[C@H](C)[C@H](NC(=O)c2cccc(NC=O)c2OC)C(=O)O[C@@H](C)[C@@H]1OC(=O)CC(C)C	VP16 counter 1.8µM, RORg inh 1.8µM (no result: Giardia killer, ELG1 DNA repair, p53 reactivator, BRCA1 expr up)
CCN1C[C@]2(C)CC[C@H](OC)[C@]34C5C[C@@H]6CC[C@@](O)(C5C(=O)O6)C(C13)[C@@H](OC(=O)c1ccccc1)C24	none (no result: Giardia killer, ELG1 DNA repair, p53 reactivator, BRCA1 expr up)
Cc1cccc(CN2CCCC(C(=O)c3ccc4c(c3)OCO4)C2)n1 (stereo unspecified)	VP16 counter 12.6µM, RORg inh 3.16µM
COc1c(C)cc(C(=O)C2CCCN(Cc3cccc(C)n3)C2)cc1C (stereo unspecified)	VP16 counter 12.6µM, RORg inh 2.24µM, ELG1 DNA repair inconclusive
N=C1c2ccccc2CN1NC(=O)c1ccco1	ELG1 DNA repair inconclusive (no result: VP16 counter, RORg inh)
COc1cc2c(cc1OC)-c1c(O)c(OC)cc3c1[C@H](C2)N(C)CC3	none (no result: Giardia killer, ELG1 DNA repair, p53 reactivator, BRCA1 expr up)
CN(C(=O)Cc1ccccc1)[C@H](CN1CCCC1)c1ccccc1	none (no result: Giardia killer, ELG1 DNA repair, p53 reactivator, BRCA1 expr up)
CCC1CN1P(=O)(Oc1ccc(Cl)cc1)N1CC1CC (stereo unspecified)	none (no result: VP16 counter, RORg inh, ELG1 DNA repair, p53 reactivator)
CC(C)=CCCC1(C)C=Cc2c(O)c3c(c(CC=C(C)C)c2O1)OC12C(=CC4CC1C(C)(C)OC2(C/C=C(/C)C(=O)O)C4=O)C3=O (stereo unspecified)	VP16 counter 5µM, RORg inh 3.2µM (no result: Giardia killer, ELG1 DNA repair, p53 reactivator, BRCA1 expr up)
